Shown are actives, neighbours in structure and some others; about 1.2% of the full set was active somewhere.
RAD54 inh – inhibitors of human RAD54 branch migration, primary screen, biochemical, fluorescence, single point; DNA repair and recombination protein RAD54-like (Homo sapiens), Q92698; RAD54 Holliday junction branch migration, FAM/BHQ fluorescence; inhibition, % at 10.4 µM; hit rate 0.14% among 360,000;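 active = mean normalized replicate activity at least 40 and at least half of replicates scoring 40 or more; inconclusive = only one of the two criteria met; inactive = mean below 40 and under half of replicates reaching 40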;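 note: 0% = median of neutral control wells and 100% = median of positive control wells; inhibitors cause a drop in the FAM fluorescence signal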
NSD2 HMT inh – NSD2 histone methyltransferase inhibitors, primary screen, biochemical, AlphaScreen, single concentration, set 2; Histone-lysine N-methyltransferase NSD2 (Homo sapiens), O96028; AID 743445, 2014; hit rate 0.54% among 310,000; NSD2 peptide methylation, 120 min; inhibition, % at 12.5 µM; in the data active = inhibition above about 50%
Glyco luc inh – increase of ERlucT glycosylation luciferase signal, primary screen, N-linked glycosylation inhibitor project, D54 ERlucT cells, luminescence, set 2. reporter increase, % at 12.5 µM. AID 588692, 2011. D54 ERlucT glycosylation luciferase reporter, 24 h; percent of 100 nM tunicamycin response. hit rate 0.23% among 360,000;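 active = mean luciferase reporter signal, scaled so untreated is 0 and the glycosylation-blocking control 100, at or above a set limit in every replicate; inconclusive = mean reaches the limit but not every replicate does; inactive = mean below the limit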;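 note: luciferase carries N-glycosylation sites so blocking glycosylation raises the light; 0% = median of neutral control wells and 100% = median of 100 nM tunicamycin wells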
Casp6 inh – human caspase-6 inhibitors, primary screen, biochemical, VEID-R110 fluorescence, single point, set 2; P55212; purified caspase-6, Z-VEID-R110 cleavage fluorescence; inhibition, % at 12.5 µM; hit rate 0.53% among 350,000; AID 686996, 2013;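 active = mean inhibition across replicates at least about 35%, with every replicate also reaching that limit, limit read from the data; inconclusive = only one of the two criteria met; inactive = neither criterion met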;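 note: 0% = median of neutral control wells and 100% = no fluorescence left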
RAD52 anneal inh – RAD52 DNA annealing inhibitors, primary screen, biochemical, FRET, single point, set 2; inhibition, % at 18.7 µM; recombinant RAD52 DNA annealing, FRET fluorescence; hit rate 0.46% among 360,000;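 active = every replicate showing at least 50% inhibition; inconclusive = mean inhibition at least 50% but not in every replicate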
The depositor's hits bear a star; i = inactive; ? = inconclusive; / = no result given.

SMILES	RAD54 inh	NSD2 HMT inh	Glyco luc inh	Casp6 inh	RAD52 anneal inh
O=C(OC1CCOC1=O)c1ccc(Cl)c(S(=O)(=O)N2CCOCC2)c1 (stereo not given)	-9	2	2	40*	3
CCCCC(=O)Nc1cc(N(C)C)nc2ccccc12	4	-2	1	/	/
Cc1ccc2c(c1)[C@H]1[C@H](CO2)[C@H](c2ccccc2)[C@]2(C)C(=O)Nc3ccc(Br)cc3C(=O)N12	0	/	30*	2	-38
CCn1c(SCC(=O)Nc2ccc(C(C)=O)cc2)nc2c([nH]c3ccccc32)c1=O	3	-1	92*	-1	-10
N#Cc1cc2[nH]c3ccccc3c2[n+](-c2ccc([N+](=O)[O-])cc2)c1N	26	1	28*	2	15
CCS(=O)(=O)N1CCC2(CC1)CN(Cc1cccnc1)[C@@H](CO)c1c2c2ccc(OC)cc2n1C	/	/	/	-4	-125
C[C@@H]1CN([C@@H](C)CO)S(=O)(=O)c2ccc(-c3cccc(F)c3)cc2O[C@@H]1CN(C)C(=O)C1CC1	0	/	/	/	-4
O=C(CSc1nc2ccccc2c(=O)[nH]1)Nc1ccc(C(=O)O)cc1	-5	3	-1	37*	-8
CC(C)NC(=O)N(C)C[C@@H]1Oc2ncc(-c3ccccc3F)cc2C(=O)N([C@H](C)CO)C[C@H]1C	/	/	/	1	-7
Cc1noc(C)c1NC(=O)N(C)C[C@@H]1Oc2ccc(NC(=O)CCN3CCOCC3)cc2C(=O)N([C@@H](C)CO)C[C@H]1C	3	/	/	1	6
CCN(CC)S(=O)(=O)c1ccc(N2CCOCC2)c(NC(=O)c2[nH]c(C)c(C(C)=O)c2C)c1	3	2	63*	-2	-11
CCOc1cc(S(=O)(=O)NCc2ccc(OC)cc2)c(OCC)cc1-n1cnnn1	1	0	30*	/	/
O=C(C1CC1)N1C[C@H]2[C@@H](c3ccccc31)[C@@H](CO)N2C(=O)c1ccccn1	-4	/	/	/	6
O=C(O)C1Sc2[nH]c(=O)sc2C2c3ccc(O)cc3OC(=O)C12 (stereo not given)	-9	1	0	58*	-185
COc1ccc(S(=O)(=O)Nc2ccc3c(c2)C(=O)N([C@@H](C)CO)C[C@@H](C)[C@H](CN(C)Cc2ccncc2)OCCCC[C@H](C)O3)cc1	1	/	/	-2	-13
COc1ccc(NC(=O)N(C)C[C@H]2Oc3c(NC(=O)Nc4c(C)noc4C)cccc3C(=O)N([C@@H](C)CO)C[C@H]2C)cc1	1	/	/	1	0
O=C(/C=C/c1ccc(Br)cc1)c1ccc(NC2=NCCCS2)cc1	/	11	15	0	51*
O=C(O)CN1C(=O)/C(=C\c2ccc(OC(=O)c3ccco3)cc2)SC1=S	-22	14	1	16	-150
CNCc1ccccc1Sc1cc(O)ccc1O	/	50	4	/	/
COc1ccc(S(=O)(=O)N2CCC3(CC2)CN(C(=O)CN(C)C)[C@H](CO)c2c3c3ccc(OC)cc3n2C)cc1	/	/	/	-4	57*
Cc1ccc(S(=O)(=O)N(C)C[C@@H]2OCCCC[C@H](C)Oc3ccc(NC(=O)Nc4ccc(C(F)(F)F)cc4)cc3C(=O)N([C@@H](C)CO)C[C@H]2C)cc1	2	/	/	3	-19
C[C@H](CO)N1C[C@H](C)[C@H](CN(C)C(=O)CN(C)C)Oc2cc(C#Cc3ccccc3)ccc2S1(=O)=O	8	/	/	-1	60*
C[C@@H](c1ccccc1)N1C[C@H](COCc2ccccc2)Oc2cc(N3CC[C@@H](N(C)C)C3)ccc2S1(=O)=O	/	/	/	-2	-12
Cc1nc2c(-c3ccc(F)cc3)cnn2c2c1CCC2	/	-5	-3	56*	-6
CCOC(=O)[C@H]1[C@H]2COc3ccc(Br)cc3[C@@H]2N2C(=O)c3cc(OC)c(OC)cc3NC(=O)[C@@]12C	3	/	31*	0	-12
SMILES	RAD54 inh	NSD2 HMT inh	Glyco luc inh	Casp6 inh	RAD52 anneal inh
COc1cccc(NC(=O)Nc2ccc3c(c2)C(=O)N(C)[C@@H]2CC[C@@H](CC(=O)NCCc4ccccc4)O[C@@H]2CO3)c1	1	/	/	7	9
O=C(O)c1ccccc1NS(=O)(=O)c1ccc(NN=Cc2cccc(Cl)c2)c([N+](=O)[O-])c1	/	2	2	62*	-3
COc1cccc(S(=O)(=O)Nc2ccc3c(c2)[C@H]2C[C@@H](CC(=O)NC4CCCCC4)O[C@H](CO)[C@H]2O3)c1	-29	/	/	64*	67*
O=C(C[C@@H]1C[C@H]2c3cc(NC(=O)Nc4ccccc4F)ccc3O[C@H]2[C@H](CO)O1)NC1CCCC1	3	/	/	99*	6
O=C(CN1CCOCC1)NCC[C@@H]1CC[C@H](NC(=O)Nc2ccccc2)[C@@H](CO)O1	8	/	/	-2	-7
N#Cc1c(NC(=O)c2ccccc2Cl)n(Cc2ccccc2)c2nc3ccccc3nc12	/	98*	3	100*	-48
O=C1c2ccccc2C(=O)C12OC2c1cccc2ccccc12 (stereo not given)	/	101*	-2	33	18
N#Cc1cccc(-c2ccc(C3[C@H]4CNC[C@@H]3N4S(=O)(=O)c3ccccc3F)cc2)c1 (stereo not given in full)	/	/	/	0	32
Cc1cccc(S(=O)(=O)N2CCCCN3[C@H](CO)[C@@H](c4ccc(-c5ccccc5)cc4)[C@H]3C2)c1	0	/	/	2	53*
Cc1cccc(S(=O)(=O)N2CCCCN3[C@H](C2)[C@H](c2ccc(-c4ccccc4)cc2)[C@@H]3CO)c1	5	/	/	-1	-20
Cc1noc(C)c1S(=O)(=O)N(C)C[C@H]1Oc2ccc(NC(=O)CCCCCC(=O)Nc3ccccc3N)cc2CC(=O)N([C@H](C)CO)C[C@@H]1C	/	/	/	0	-10
CCOC(=O)C(C)On1c(-c2ccccc2)nc2ccc([N+](=O)[O-])cc21 (stereo not given)	/	5	3	/	/
C[C@@H]1CCCCO[C@H](CN(C)C(=O)c2ccncc2)[C@H](C)CN([C@@H](C)CO)C(=O)c2cc(NS(=O)(=O)c3ccccc3)ccc2O1	-1	/	/	0	2
Cc1ccc2oc(=O)c3cc(C(=O)NCCCN4CC(C)CC(C)C4)sc3c2c1 (stereo not given)	10	4	0	-11	39
O=c1c2ccccc2nc(SCc2ccccc2F)n1C1CCCC1	-5	2	-1	38*	-18
C[C@H](CO)N1C[C@H](C)[C@H](CN(C)C)Oc2cc(-c3ccccc3F)ccc2S1(=O)=O	5	/	/	2	-6
Cc1ccc(-c2ccc([C@@H]3[C@H](CO)N4CCCCN(S(=O)(=O)c5cccc(C)c5)C[C@@H]34)cc2)cc1	0	/	/	-2	69*
N#C[C@@H]1[C@H](c2ccc(C3=CCCCC3)cc2)[C@@H](CO)N1S(=O)(=O)c1ccccc1	1	/	/	41*	-1
